# NALP1 inh – NALP1 inflammasome inhibitors in reconstituted yeast, colorimetric, S. cerevisiae, triplicate retest. S. cerevisiae NALP1/ASC/caspase-1 growth, X-gal OD620, 72 h. inhibition, % at 10 µM. 280,000 compounds, 0.61% hits; in the data active = inhibition mostly above about 24%, no sharp cut-off; inactive = mostly below about 32%
# sPLA2-III inh – human group III sPLA2 inhibitors, primary screen, biochemical, QFRET, BODIPY PC-A2 liposome substrate; Group 3 secretory phospholipase A2 (Homo sapiens), Q9NZ20; QFRET BODIPY PC-A2 liposome hydrolysis, fluorescence; inhibition, % at 12.2 µM; 370,000 compounds, 0.56% hits;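 active = inhibition above mean plus 3 SD of compounds lying within the high and low control bounds, cut at about 19% in these data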
# A3G deaminase – APOBEC3G DNA deaminase inhibitors, primary screen, biochemical, fluorescence, single-stranded DNA substrate, uHTS. 330,000 compounds, 0.28% hits. DNA dC->dU-editing enzyme APOBEC-3G (Homo sapiens), Q9HC16. AID 493012, 2011. inhibition, % at 20 µM. recombinant A3G, ssDNA deamination FAM/TAMRA fluorescence;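 active = inhibition of at least 40% at 20 µM, with no more than 30% in the related APOBEC3A deaminase screen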
# Target sequence (Q9HC16 whole entry, looked up): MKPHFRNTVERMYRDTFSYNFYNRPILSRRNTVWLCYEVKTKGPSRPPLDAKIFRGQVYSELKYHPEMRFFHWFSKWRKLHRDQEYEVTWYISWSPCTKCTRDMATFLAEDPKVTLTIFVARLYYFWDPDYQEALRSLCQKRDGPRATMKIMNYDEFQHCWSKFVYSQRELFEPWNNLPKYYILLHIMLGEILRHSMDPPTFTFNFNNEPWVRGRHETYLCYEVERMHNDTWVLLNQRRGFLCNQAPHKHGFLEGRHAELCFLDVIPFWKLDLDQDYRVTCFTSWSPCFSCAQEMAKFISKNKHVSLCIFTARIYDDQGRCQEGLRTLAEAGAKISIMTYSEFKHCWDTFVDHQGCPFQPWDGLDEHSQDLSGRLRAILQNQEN
# CTSL1 counter – Fasciola hepatica cathepsin L1 inhibitors, primary screen, counter-screen for PFM18AAP inhibitor project, biochemical, QFRET, fluorogenic peptide substrate | recombinant F. hepatica cathepsin L1, Z-Leu-Arg-MCA fluorescence | inhibition, % at 5.96 µM | 300,000 compounds, 0.49% hits | AID 1906, 2009;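 active = inhibition above the mean of all tested compounds plus 3 SD, set per screening campaign, cut at about 17% in these data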
# A3A deaminase – APOBEC3A ssDNA deaminase inhibitors, primary screen, selectivity assay for APOBEC3G inhibitor project, biochemical, FAM/TAMRA oligo cleavage fluorescence; DNA dC->dU-editing enzyme APOBEC-3A (Homo sapiens), P31941; recombinant A3A, FAM/TAMRA ssDNA deamination fluorescence; inhibition, % at 20 µM; 330,000 compounds, 0.41% hits;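 active = at least 40% inhibition at 20 µM here, with at most 30% in a related deaminase screen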
# Target sequence (P31941 whole entry, looked up): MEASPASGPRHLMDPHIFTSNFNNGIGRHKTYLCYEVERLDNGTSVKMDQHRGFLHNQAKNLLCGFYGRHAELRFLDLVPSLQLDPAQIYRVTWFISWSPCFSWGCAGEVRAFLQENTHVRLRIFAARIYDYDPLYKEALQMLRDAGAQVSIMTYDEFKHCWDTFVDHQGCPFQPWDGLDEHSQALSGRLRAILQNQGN
# hGIII sPLA2 conf – human group III sPLA2 inhibitors, confirmation, biochemical, QFRET, triplicate | shares compounds with sPLA2-III inh | recombinant hGIII-sPLA2, BODIPY PC-A2 QFRET fluorescence | inhibition, % at 12.2 µM | 2,000 compounds, 34% hits;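 active = mean inhibition across triplicates above the hit cutoff set in the earlier primary screen, cut at about 19% in these data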
# 535nm interf – 535nm fluorescence optical interference, confirmation, artefact control for HGIII-sPLA2 inhibitor project, biochemical, QFRET; 2,000 compounds, 8.5% hits; inhibition, % at 12.2 µM; BODIPY FL product fluorescence interference; shares compounds with sPLA2-III inh; AID 743282, 2014;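 active = average inhibition above the solvent-only control mean plus 3 SD, cut at about 6% in these data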
# BODIPY interf DR – 535nm fluorescence optical interference, dose response, artefact control for HGIII-sPLA2 inhibitor project, biochemical, QFRET. shares compounds with sPLA2-III inh. BODIPY FL product fluorescence interference, cell-free. IC50, µM. 240 tested, under 10 active;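 active = IC50 at or below 10 µM; inactive = IC50 above 10 µM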
# Hits are given with their value; n = inactive; x = no result shown; ! = not confirmed by another sample. Most compounds without a hit are left out; they make up all but 2% or so of the library.
SMILES,NALP1 inh,sPLA2-III inh,A3G deaminase,CTSL1 counter,A3A deaminase,hGIII sPLA2 conf,535nm interf,others
CCOC(=O)c1c(-c2ccccc2)nc2c(C)cccn12,n,n,n,n,n,x,x,
CCC1CCCCN1C(=S)NCc1ccccc1 (centres undefined),n,24,n,n,n,n,n,
CC(=O)Oc1ccc(C(=O)Nc2cccc(C(=O)c3cccc(NC(=O)c4ccc(OC(C)=O)cc4)c3)c2)cc1,n,n,n,n,n,x,x,
Oc1ccc2[nH]cc(CCc3ccccc3)c2c1-c1ccccc1,x,n,x,x,x,x,x,
O=S(=O)(c1cccc(C(F)(F)F)c1)N1CCN(C(=S)NC2CC2)CC1,n,22,n,n,n,n,n,
NC(c1csc(NC(=O)Nc2ccccc2)n1)C1CCCCC1 (centres undefined),x,22,x,x,x,n,n,
CCOC(=O)[C@@]12CN(C(=O)OC(C)(C)C)CC=C1N(Cc1ccc(OC)cc1)C(=O)[C@H]2CC(=O)NCc1cccs1,x,n,x,x,x,x,x,
O=C(CN1CCN(Cc2ccc(F)cc2Cl)C1=O)NCCc1ccccc1,n,n,n,n,n,x,x,
CCCCCC[C@H](CN(CCCC)S(C)(=O)=O)c1ccccc1,x,n,x,x,x,x,x,
CCSC(=S)c1c(C)[nH]n(-c2ccccc2)c1=O,n,19.3,n,n,n,n,n,
CCC[C@H]1[C@@H](N(C)Cc2ccccc2)CC[C@@]23CCCN2C(=O)CCC[C@@H]13,x,n,x,x,x,x,x,
Cc1ccc(N2CCOCC2)c2c1C(=O)c1ccccc1C2=O,n,25,n,n,n,29,n,BODIPY interf DR=n
O=C(CSc1nnc(-c2cnccn2)n1-c1ccccc1)c1ccccc1Br,x,n,x,x,x,x,x,
COc1ccc(C(C(=O)NC2CCCCC2)N(C(=O)CCl)c2ccc(Cl)cc2)cc1 (centres undefined),n,x,n,n,n,x,x,
O=C(Nc1nnc(-c2cccs2)o1)c1cccc(F)c1,x,n,n,n,n,x,x,
CC(C)C[C@H](NC(=O)c1[nH]cnc1C(=O)N[C@@H](C)C(=O)OC(C)(C)C)C(=O)OC(C)(C)C,x,23,n,n,n,n,n,
Cc1ccc(NC(=S)NNC(=O)CSc2nnc(-c3ccc(Cl)cc3)n2C2CCCCC2)cc1,n,23,n,n,n,30,n,BODIPY interf DR=n
Cc1cc(C)nc(SCc2cc(=O)c(OC(=O)c3ccc(Cl)c([N+](=O)[O-])c3)co2)n1,n,22,n,n,n,n,n,
CCC[C@H]1[C@@H](NS(=O)(=O)c2ccccc2[N+](=O)[O-])CC[C@@]23CCCN2C(=O)CCC[C@@H]13,x,n,x,x,x,x,x,
CCOC(=O)c1ccc(N2C(=O)CC(Sc3nc(C)cc(C)n3)C2=O)cc1 (centres undefined),n,n,n,x,n,x,x,
O=C1CN(C(=O)c2cc([N+](=O)[O-])ccc2Cl)C(c2ccccc2)c2cc(F)ccc2N1 (centres undefined),n,30.6,n,n,n,n,n,
O=C(Nc1ccccc1-c1ccccc1)C1CCCC1,n,19.8,n,n,n,n,n,
Cc1ccccc1-n1c(=S)[nH]c2nc3c(cc2c1=O)COC(C)(C)C3,n,20,n,n,n,n,n,
Cc1cccc(NC(=S)NCc2ccc3c(c2)cc(C)n3C)c1C,n,20,n,n,n,n,n,
COc1cccc(OC)c1NC(=O)OC1CCC12CCC(c1ccccc1)CC2 (centres undefined),x,n,x,x,x,x,x,
SMILES,NALP1 inh,sPLA2-III inh,A3G deaminase,CTSL1 counter,A3A deaminase,hGIII sPLA2 conf,535nm interf,others
CNC(=S)NCCc1ccccc1,x,n,n,n,n,x,x,
CCN(CC)S(=O)(=O)c1ccc(C)c(NC(=S)NNC(=O)C2CC2)c1,n,20,n,n,n,23,n,
Cc1ccc(NC(=S)NNC(=O)CSc2nnc(-c3ccc(C)cc3)n2C2CCCCC2)cc1,x,24,x,x,x,n,n,
Cc1ccc(-c2cnc(N)n2C)cc1C,n,19.8,n,n,n,n,n,
Nc1ccccc1Nc1cc(-c2ccccc2)nn1-c1cccc(Cl)c1,n,n,n,n,n,x,x,
CCc1c(C)nc(SCC(=O)Nc2nc(-c3ccc(OC)cc3)cs2)[nH]c1=O,n,n,n,n,n,x,x,
CCCCn1c(SCC(=O)Nc2cc(C)on2)nnc1-c1ccco1,n,n,n,n,n,x,x,
CCOC(=O)c1ccc(NC(=S)Nc2cccc(N)n2)cc1,n,22.1,n,n,n,22.0,n,
CCSc1ncc(Cl)c(C(=O)Nc2ccccc2OC)n1,n,21,n,n,n,n,n,
COc1ccc(C(=O)Nc2ccc3c(c2)C(=O)N(C)[C@H]2CC[C@H](CC(=O)NCC4CC4)O[C@@H]2CO3)cc1,x,n,x,x,x,x,x,
CN(CCC#N)C(=O)COC(=O)/C=C/c1cccs1,n,20,n,n,n,n,n,
C1=CCC(CN2CCN(C3CCCCCC3)CC2)CC1 (centres undefined),n,20,n,n,n,n,n,
CC(C)c1ccc(C2NC(=S)NC3=C2C(=O)CCC3)cc1 (centres undefined),n,24.2,n,n,n,n,n,
Cc1cc(C)[n+]2n1C(=O)C(c1ccccc1)=C2[O-],n,21.3!,n,n,n,n,n,
CCN1C(=NCc2cc(OC)c(OC)c(OC)c2)N[C@@H](c2cccc(C(F)(F)F)c2)C(C(=O)OC)=C1C,x,n,n,x,n,x,x,
O=C(Nc1nccs1)C1(C(=O)C2CC2)CC(c2ccccn2)=NO1 (centres undefined),x,n,x,x,x,x,x,
NC(=O)c1cc([N+](=O)[O-])ccc1NCc1cccnc1,n,n,n,n,n,x,x,
O=C(NCc1cccnc1)c1ccccc1[N+](=O)[O-],x,25,n,n,n,n,n,
CCn1c(SCc2c(F)cccc2F)nc2sc3c(c2c1=O)CCCC3,x,n,x,x,x,x,x,
CCOc1ccc(C(=O)NC(=S)Nc2ncccc2C)cc1[N+](=O)[O-],n,20,n,n,n,n,n,
CCN(CC)c1ccc(-c2n[nH]c(=S)n2-c2ccccc2)cc1,n,20,n,n,n,44,n,BODIPY interf DR=n
S=c1[nH]nc(-c2ccccc2)n1/N=C/c1cccc(Cl)c1,n,n,n,n,n,x,x,
COC(CN(C)C(C(=O)NC1CCCCC1)c1ccccc1)OC (centres undefined),n,n,n,n,n,x,x,
O=C(NCc1ccccc1)[C@H]1CCCN1C(=O)[C@H]1CCCN1C(=O)c1ccc(Cl)cc1,x,22.1,x,x,x,n,n,
Oc1ccc(-c2csc(Nc3cccc4ccccc34)n2)cc1O,n,21.2,n,n,n,n,11.0,
